Here are results for nine compounds from PubChem BioAssay (NCI).

Assay in all cases: NCI-60 one-dose screen, 48 h (100 = growth as untreated, 0 = no growth, -100 = all killed)
Common to all, as to details: 10 µM unless noted

The subject of assay [1] is DU-145 prostate.
For assay [2], the system named is K-562 leukemia.
The test system of assay [3] is MALME-3M melanoma.
Assay [4] relates to MDA-MB-231 breast.
The test system of assay [5] is RXF 393 renal.
The test system of assay [6] is SF-268 CNS.
The subject of assay [7] is SF-295 CNS.
Assay [8] deals with SF-539 CNS.
Assay [9] relates to UACC-257 melanoma.
Assay [10] has as its system M14 melanoma.
The subject of assay [11] is HCT-15 colon.
Assay [12] concerns HT29 colon.
Assay [13] deals with SNB-75 CNS.
For assay [14], the system named is U251 CNS.
Assay [15] relates to PC-3 prostate.
The subject of assay [16] is SK-MEL-5 melanoma.
Assay [17] concerns UACC-62 melanoma.
The test system of assay [18] is LOX IMVI melanoma.
The test system of assay [19] is SK-MEL-28 melanoma.
Assay [20] deals with SNB-19 CNS.

This is part of a sample that, as a whole, favours compounds with a hit. Of some 83,000 tested, about 20% had one in any assay.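 A percent growth of 40 corresponds to 60% growth inhibition; 0 means no net growth; -100 means all cells died. Active threshold: below 10.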 Unmarked numbers belong to inactive results. Active and inactive are the calls of the source.

In the case of `COc1cc2c(cc1OCCCN1CCN(CCCOc3cc4c(cc3OC)C(=O)N3CCC[C@H]3C=N4)CC1)C=CC(C)(C)O2`, the growth is -100% (active) in assay [1]; -35.8% (active) in assay [2]; -89.1% (active) in assay [3]; -81.9% (active) in assay [4]; -92% (active) in assay [5]; -91.9% (active) in [6]. The growth is -59.2% (active) in [7]; -100% (active) in assay [8]; -62.4% (active) in assay [9]; -74.2% (active) in assay [10]; -98% (active) in assay [11]; -100% (active) in assay [12]. The growth in [13] is -98.2% (active); in assay [14] it was -98.5% (active); in assay [15], -75.3% (active); in assay [16], -100% (active); in [17], 1.28% (active); in assay [18], -98.6% (active). For the same compound, in [19], the growth was -100% (active).

As for `CC(=O)O[C@H]1CC2CCC3C(CC[C@@]4(C)C3C[C@H]([N+]3(C)CCCCC3)[C@@H]4OC(C)=O)[C@@]2(C)C[C@@H]1N1CCCCC1` (some centres not stated), the growth is 120% in assay [1]; 104% in assay [2]; 121% in [3]; 91% in assay [4]; 113% in assay [5]; 115% in assay [6]. The growth in [7] is 96.4%; in assay [8], 110%; in assay [9], 98%; in assay [10], 106%; in assay [11], 118%; in assay [12] it was 105%. Further, the growth is 99.6% in assay [13]; 90.8% in assay [14]; 92.8% in [15]; 112% in assay [16]; 92.6% in assay [17]; 95.2% in assay [18]. Further, the growth in assay [19] was 108%.

Consider `CC(=O)c1c(C)nc(SCC(=O)Nc2cccc(O)c2)n1-c1ccc(Cl)cc1`, for which the growth in assay [1] is 103%; in assay [2] it was 105%; in [3], 90.8%; in assay [4], 82.1%; in assay [5], 92%; in [6] it was 96.2%. In addition, the growth in assay [7] was 97.4%; in assay [8], 105%; in [9], 101%; in [10], 94.4%; in assay [11] it was 95%; in [12], 102%. Also, the growth in assay [13] was 62.8%; in assay [14], 91.9%; in assay [15] it was 89.6%; in assay [16], 93.2%; in assay [17], 75.3%; in assay [18], 104%. The growth in [19] is 106%.

Consider `CCn1cc(C(=O)O)c(=O)c2cc(F)c(N3CCN(CC(=O)Nc4ccc(S(=O)(=O)Nc5nccc(C)n5)cc4)C(C)C3)c(F)c21` (configuration not stated), for which the growth in assay [1] is 105%; in assay [2], 105%; in [3], 111%; in assay [4] it was 100%; in assay [5] it was 99%; in [6], 98.3%. Besides, the growth in [7] was 104%; in assay [8] it was 99.2%; in assay [9], 114%; in assay [10], 103%; in [11] it was 100%; in assay [12] it was 117%. The growth in [13] is 95.7%; in assay [14], 110%; in assay [15], 98%; in assay [16], -93.3% (active); in assay [18], 95.6%; in assay [19] it was 107%.

Take `OB1OCc2cc(/C=C/c3cccc(C(F)(F)F)c3)ccc21`: the growth was -6.62% (active) in assay [1]; 11.4% in assay [2]; 9.86% (active) in [3]; -33.9% (active) in assay [4]; -40.3% (active) in [5]; 10.6% in assay [6]. Moreover, the growth is 7.3% (active) in assay [7]; -58.9% (active) in assay [8]; 37.1% in assay [9]; -7.54% (active) in [10]; 17.8% in assay [11]; 25.9% in assay [12]. Besides, the growth was -19.3% (active) in assay [13]; 0.414% (active) in assay [14]; 23.6% in [15]; -14.1% (active) in [16]; 19.9% in assay [17]; -72.5% (active) in assay [18]. The growth in assay [19] was 45.5%.

Turning to `Cc1cc(C(=O)Nc2ncc(Cc3cccc(C(F)(F)F)c3)s2)c2ccccc2n1`, the growth in [1] was 57.4%; in assay [2], 7.79% (active); in assay [3] it was 26.8%; in [4], 56.4%; in assay [5], 31.1%; in assay [6], 37.2%. Moreover, the growth was 15.1% in assay [7]; 21.9% in [8]; 43.3% in [9]; 3.81% (active) in assay [10]; 17.3% in assay [11]; 8.85% (active) in [12]. In addition, the growth in [13] is 18.1%; in assay [14], 18.5%; in [15], 26.7%; in [16], 0.694% (active); in assay [17] it was 9.95% (active); in assay [18], 12.6%. Besides, the growth in assay [19] is 40.4%.

Take `Cn1ccc(=O)c(C(=O)Nc2nsc3ccc([N+](=O)[O-])cc23)c1`: the growth in [1] was 63.2%; in [2], 78.3%; in assay [3], 65.7%; in assay [4], 47.9%; in assay [5] it was 35.9%; in assay [6], 74.9%. For the same compound, the growth in assay [7] was 110%; in assay [8], 77.6%; in assay [9] it was 89.6%; in [10], 46.6%; in assay [11] it was 54.9%; in [12], 68.2%. In addition, the growth in assay [13] is 72.1%; in assay [14], 63.1%; in assay [15], 56.8%; in assay [16], 87.4%; in [17] it was 32.6%; in assay [18] it was 51.3%. For the same compound, the growth in [19] was 78.3%.

Turning to `CN(C)CC(C)(C)C(=O)/C=C/c1ccccc1`, the growth in [1] was -46.5% [25 µM] (active); in assay [2], 1.32% [25 µM] (active); in assay [3], -69.5% [25 µM] (active); in [4], -10.9% [25 µM] (active); in assay [5], -77.2% [25 µM] (active); in assay [6], 1.85% [25 µM] (active). Besides, the growth in assay [7] is 7.02% [25 µM] (active); in assay [8], -77.2% [25 µM] (active); in [9], -43.5% [25 µM] (active); in [10] it was -50.4% [25 µM] (active); in assay [11], -47.6% [25 µM] (active); in [12], -16.7% [25 µM] (active). Moreover, the growth in [13] was -13.7% [25 µM] (active); in [20] it was -1% [25 µM] (active); in [14], -41.5% [25 µM] (active); in assay [16], -86.8% [25 µM] (active); in assay [18], -84.8% [25 µM] (active); in assay [19], -61.6% [25 µM] (active).

On to `COc1cc(-c2nc3sccn3c2-c2ccnc(NCCNS(=O)(=O)c3ccccc3)n2)ccc1F`, for which the growth in assay [1] is 61.4%; in assay [2], 28.3%; in assay [3], 49.2%; in assay [4] it was 48.8%; in [5], 21.5%; in assay [6] it was 48.6%. The growth is 66.4% in assay [7]; 83.8% in [8]; 62.4% in assay [9]; 38.6% in [10]; 52.1% in assay [11]; 24.6% in assay [12]. Further, the growth in assay [13] is 59.4%; in [14], 61%; in assay [16] it was 19%; in assay [17] it was 25.8%; in assay [19], 63.7%.
